The panel holds about 79,000 compounds, 15% with a hit somewhere; the sample as a whole holds those more often. Unmarked numbers belong to inactive results. Activity calls are given as the source filed them. Rule as the data show it: active = growth inhibition above about 70%; inactive = the rest.
Tests used:
[1] = NCI Yeast Anticancer Drug Screen. Data for the rad50 strain (AID 155);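 also: 0% = growth of vehicle-only cultures of the same strain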; details: S. cerevisiae rad50 strain growth inhibition, hits give high values
Method in brief: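 Growth of the mutant yeast was measured after compound exposure and referenced to vehicle-treated cultures.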

[2] = NCI Yeast Anticancer Drug Screen. Data for the mec2-1 strain (AID 157); details: S. cerevisiae mec2-1 strain, hits give high values
Method in brief: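 Vehicle-treated cultures served as reference for growth inhibition of compound-exposed mec2-1 yeast.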

[3] = NCI Yeast Anticancer Drug Screen. Data for the sgs1 mgt1 strain (AID 161);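 also: 0% = growth of cultures given vehicle only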; details: S. cerevisiae sgs1 mgt1 strain, hits give high values
Method in brief: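 Inhibition of yeast growth, normalised to vehicle-treated controls, is reported for a strain bearing genetic alterations in DNA damage repair.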

[4] = NCI Yeast Anticancer Drug Screen. Data for the cln2 rad14 strain (AID 165);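 also: 0% = growth equal to vehicle treated cultures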; details: S. cerevisiae cln2 rad14 strain, hits give high values
Method in brief: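 Each compound was tested on cln2 rad14 yeast. Inhibition of growth was calculated against vehicle-exposed controls.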

[5] = NCI Yeast Anticancer Drug Screen. Data for the bub3 strain (AID 167); details: S. cerevisiae bub3 mutant strain, hits give high values
Method in brief: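 Whole-cell yeast assay. The mutant strain was incubated with compounds, and growth inhibition was determined by comparison with vehicle-treated cells.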

[6] = NCI Yeast Anticancer Drug Screen. Data for the mlh1 rad18 strain (AID 175); details: S. cerevisiae mlh1 rad18 strain growth inhibition, hits give high values
Method in brief: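 Vehicle-treated cultures served as the reference for growth inhibition in a yeast strain carrying DNA damage repair alterations exposed to each compound.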

[7] = at 5.0 µM (retest, dose inferred, filed as 0.5)
[8] = at 50.0 µM (retest, dose inferred, filed as 5.0)

| SMILES | growth inhibition [1, 7] [%] | growth inhibition [1, 8] | growth inhibition ([1]; at 50.0 µM) | growth inhibition [2, 7] [%] | growth inhibition [2, 8] | growth inhibition ([2]; at 50.0 µM) | growth inhibition [3, 7] [%] | growth inhibition [3, 8] | growth inhibition ([3]; at 50.0 µM) | growth inhibition [4, 7] | growth inhibition [4, 8] | growth inhibition ([4]; at 50.0 µM) | growth inhibition [5, 7] [%] | growth inhibition [5, 8] | growth inhibition ([5]; at 50.0 µM) | growth inhibition [6, 7] | growth inhibition [6, 8] | growth inhibition ([6]; at 50.0 µM) |
| --- | --- | --- | --- | --- | --- | --- | --- | --- | --- | --- | --- | --- | --- | --- | --- | --- | --- | --- |
| O=C(CC(=O)c1ccccc1)CC(=O)c1ccccc1Cl | -1 | 85% (active) | 88.1% (active) | 8 | 88% (active) | 88% (active) | -2 | 90% (active) | 81.2% (active) | -5% | 81% (active) | 68.2% | -2 | 95% (active) | 78.8% (active) | 0% | 92% (active) | 85.7% (active) |
| O=C1Nc2ccccc2C(=O)C1(Cc1ccccc1)C(=O)c1ccccc1 (configuration not stated) | 14 | 26% | 97% (active) | -1 | -9% | 97.2% (active) | 11 | 25% | 97.5% (active) | -1% | 10% | 97.5% (active) | 11 | 12% | 97.5% (active) | 4% | 33% | 97.4% (active) |
| Oc1c(N2CCOCC2)cc(-c2cc(N3CCOCC3)c(O)c3ccccc23)c2ccccc12 | 26 | 30% | 82.2% (active) | 35 | 38% | 86.3% (active) | -19 | 9% | 50.3% | 9% | 21% | 42.5% | 16 | 43% | 51.6% | 35% | 39% | 80.5% (active) |
| CN(C)CCCCN1c2ccccc2Sc2ccc(C(=O)c3ccccc3)cc21 | 0 | 65% | 99.8% (active) | -2 | 81% (active) | 99.8% (active) | 3 | 79% (active) | 99.8% (active) | 2% | 70% (active) | 99.3% (active) | 4 | 77% (active) | 99.7% (active) | 0% | 82% (active) | 99.6% (active) |
| Cc1nc(-c2cccc(Cl)c2)oc1-c1ccccc1 | 2 | 78% (active) | 28.4% | 8 | 78% (active) | 27.8% | 17 | 85% (active) | 40.2% | 1% | 80% (active) | 53.4% | -3 | 76% (active) | 47.8% | 4% | 76% (active) | 58.5% |
| OC(Cc1ccc2ccccc2c1)CN1CCC(c2ccccc2)CC1 (configuration not stated) | 56 | 84% (active) | 89.3% (active) | 37 | 80% (active) | 83.5% (active) | 24 | 76% (active) | 91.2% (active) | 70% (active) | 88% (active) | 90.1% (active) | 67 | 96% (active) | 91.6% (active) | 81% (active) | 94% (active) | 90.5% (active) |
| COc1ccc2oc(-c3ccc(OC)c(OC)c3OC)cc(=O)c2c1 | -34 | -26% | 15.7% | -47 | -12% | 22% | -11 | 50% | 70% (active) | -14% | 9% | -4.55% | -15 | 48% | 51.2% | -39% | -7% | 4.8% |
| O=C(c1ccccc1)c1ccc2c(c1)CCCC2 | -4 | -14% | 76.5% (active) | -12 | -23% | 60.2% | -5 | -6% | 76.8% (active) | -5% | -48% | 19.6% | 2 | 49% | 69.7% | 0% | -29% | 71.4% (active) |
| O=C/C=C/c1cc([N+](=O)[O-])ccc1Cl | -138 | 77% (active) | 81.5% (active) | -47 | 79% (active) | 79.5% (active) | -59 | 83% (active) | 57.4% | -55% | 46% | 46.1% | -80 | 65% | 79.2% (active) | -137% | 86% (active) | 93.3% (active) |

Source: PubChem BioAssay (NCI)
